NOD2-RIPK2 inh = blocks binding of human NOD2 to RIPK2. 0.38% of 360,000 active. CHO BLA complementation NOD2-RIPK2, CCF4 ratio. inhibition, % at 4.98 µM. AID 624267; in the data active = inhibition above about 21%;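 also: 0% = vehicle only and 100% = reference blocker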
TLR9-MyD88 inh = inhibitors of human TLR9-MyD88 binding; Q9NR96+Q99836; CHO BLA complementation TLR9-MyD88, CCF4 FRET ratio; inhibition, % at 4.98 µM; 0.21% of 340,000 active;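 active = inhibition above the mean over all tested compounds plus 3 SD, cut at about 21% in these data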;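 also: 0% = DMSO only wells and 100% = clavulanate BLA inhibitor control wells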
TLR4-MyD88 BLA = blocks binding of human TLR4 to MyD88. O00206+Q99836. HeLa CL3-4 TLR4/MyD88 BLA complementation, FRET ratio. inhibition, % at 8.4 µM. 0.18% of 200,000 active; in the data active = inhibition above about 25%;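 also: 0% = vehicle and 100% = reference inhibitor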
Target sequence (O00206 whole entry, looked up): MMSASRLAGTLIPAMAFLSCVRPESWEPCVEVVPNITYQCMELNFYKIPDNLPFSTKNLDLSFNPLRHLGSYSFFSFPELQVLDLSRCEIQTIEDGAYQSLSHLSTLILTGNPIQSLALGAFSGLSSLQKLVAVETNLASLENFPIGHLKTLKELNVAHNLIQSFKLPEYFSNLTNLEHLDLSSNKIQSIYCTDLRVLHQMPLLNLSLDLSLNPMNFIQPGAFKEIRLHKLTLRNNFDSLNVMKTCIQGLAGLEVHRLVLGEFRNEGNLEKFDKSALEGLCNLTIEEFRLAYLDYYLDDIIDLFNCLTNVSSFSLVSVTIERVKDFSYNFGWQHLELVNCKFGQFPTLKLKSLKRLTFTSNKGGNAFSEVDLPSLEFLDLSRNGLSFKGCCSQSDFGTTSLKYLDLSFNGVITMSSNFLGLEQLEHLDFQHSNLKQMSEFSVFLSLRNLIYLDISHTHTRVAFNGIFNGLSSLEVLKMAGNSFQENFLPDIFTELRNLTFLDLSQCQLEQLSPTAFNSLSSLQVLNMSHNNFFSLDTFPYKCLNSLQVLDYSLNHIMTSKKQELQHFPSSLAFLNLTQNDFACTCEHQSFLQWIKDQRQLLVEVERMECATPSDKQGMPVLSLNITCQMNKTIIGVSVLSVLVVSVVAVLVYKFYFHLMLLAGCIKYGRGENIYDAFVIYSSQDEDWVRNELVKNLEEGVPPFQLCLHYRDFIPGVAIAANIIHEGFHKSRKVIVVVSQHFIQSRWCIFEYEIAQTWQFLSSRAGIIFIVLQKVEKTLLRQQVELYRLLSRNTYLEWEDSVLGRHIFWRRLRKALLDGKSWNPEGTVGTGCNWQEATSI
Target sequence (Q99836 whole entry, looked up): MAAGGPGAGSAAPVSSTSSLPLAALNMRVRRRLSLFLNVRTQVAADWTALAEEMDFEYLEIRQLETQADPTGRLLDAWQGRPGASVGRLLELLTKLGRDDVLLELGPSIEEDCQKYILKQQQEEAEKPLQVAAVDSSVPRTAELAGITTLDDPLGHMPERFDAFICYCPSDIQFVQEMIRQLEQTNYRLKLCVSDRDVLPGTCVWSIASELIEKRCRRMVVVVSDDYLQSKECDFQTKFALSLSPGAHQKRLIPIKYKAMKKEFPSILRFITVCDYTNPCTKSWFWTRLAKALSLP
LANA-H2B inh = blocks KSHV LANA binding to histone H2A/H2B; Q9QR71; cell-free LANA-H2A/H2B peptide, fluorescence polarization; inhibition, % (concentration not given with the values); 0.6% of 320,000 active; AID 2629; in the data active = inhibition mostly above about 10%, no sharp cut-off; inactive = mostly below about 6.7%
m5-HT2A agonist = agonists of mouse serotonin 5-HT2A receptor (HTR2A) | P35363 | CHO-K1 mHTR2A beta-arrestin complementation, luminescence; percent of 30 µM serotonin response | activation, % at 7.6 µM | 0.66% of 360,000 active;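 active = activation above a run cutoff, the mean activation of all tested compounds plus 3 SD, cut at about 14% in these data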;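 also: 0% = plate median of compound wells and 100% = 30 µM serotonin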
Rtt109 HAT inh = blocks Candida albicans Rtt109/Vps75 acetyltransferase activity; inhibition, % at 34.9 µM; 0.16% of 330,000 active; Q5AAJ8; purified Rtt109/Vps75, ThioGlo CoA-SH fluorescence, 4 h;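 active = inhibition of at least 50% in every replicate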
TLR4 MyD88 cnf = TLR4-MyD88 interaction inhibition confirmed; shares compounds with TLR4-MyD88 BLA; HeLa CL3-4 BLA complementation, CCF4 FRET ratio; inhibition, % at 8.4 µM; 50% of 350 active; AID 941;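 active = mean inhibition across three repeat runs above about 25% carried over from the earlier screen, limit read from the data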;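 also: plate controls were DMSO only for no effect and clavulanic acid blocking BLA at full dose for full effect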
BLA inh HeLa = inhibits beta-lactamase activity, counter-screen to TLR4-MyD88 binding inhibitors; shares compounds with TLR4-MyD88 BLA; HeLa BLA reporter, CCF4 FRET ratio; inhibition, % at 8.4 µM; 63% of 350 active; AID 1237;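 active = mean inhibition over three repeats above about 26% taken from the earlier screen, limit read from the data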;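 also: HeLa cells stably expressing beta-lactamase reporter as counterscreen for TLR4-MyD88 inhibitors; 0% = DMSO and 100% = clavulanic acid full inhibition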
TLR9-MyD88 conf = TLR9-MyD88 interaction inhibition, confirmation. inhibition, % at 4.98 µM. 51% of 680 active. AID 540250. shares compounds with TLR9-MyD88 inh. CHO TLR9/MyD88 BLA complementation, CCF4 FRET ratio;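 active = mean inhibition across three repeats above about 21% taken from the earlier screen, limit read from the data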;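 also: blue over green emission ratio reports constitutive TLR9 MyD88 association via BLA complementation; 0% = DMSO vehicle wells and 100% = clavulanate BLA inhibitor wells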
BLA counter-1 = beta-lactamase reporter inhibition, counter-screen artifact; CHO-BLA cells, CCF4 FRET ratio, BLA reporter; shares compounds with TLR9-MyD88 inh; 7% of 680 active; inhibition, % at 4.98 µM; AID 540251;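 active = mean inhibition above a 50% cutoff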;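 also: counterscreen of TLR9-MyD88 hits on CMV-driven BLA in CHO-K1 cells; 0% = DMSO alone and 100% = clavulanate blocking BLA; higher means less blue over green ratio so more BLA blockade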
TLR9 CHO tox = counter-screen for TLR9-MyD88 inhibitors: cytotoxicity in CHO cells; shares compounds with TLR9-MyD88 inh; luminescence; inhibition, % at 4.98 µM; 39% of 680 active; in the data active = inhibition above about 11%
NOD2 RIPK2 conf = NOD2-RIPK2 interaction inhibition confirmed. AID 624370. 70% of 1,200 active. shares compounds with NOD2-RIPK2 inh. CHO cells, NOD2-RIPK2 BLA complementation, CCF4 FRET. inhibition, % at 4.98 µM;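 active = mean inhibition across replicates above a set limit taken from the earlier primary screen, cut at about 21% in these data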;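 also: 0% = DMSO-only wells and the high end = clavulanate BLA-blocked wells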
BLA counter-2 = counter-screen for NOD2-RIPK2 interaction inhibitors: BLA reporter; CHO BLA reporter, CCF4 FRET ratio, counterscreen; shares compounds with NOD2-RIPK2 inh; inhibition, % at 4.98 µM; 57% of 1,200 active; AID 624371;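 active = mean inhibition above the low-control mean inhibition plus three low-control SD, cut at about 11% in these data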;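 also: 0% = DMSO only wells and 100% = clavulanate high control wells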
* = called active by the depositor. Shown are actives, neighbours in structure and some others; about 1.8% of the full set was active somewhere.

What do the screens show for `O=[N+]([O-])c1ccc(C2=NN(c3ccccc3)C(c3ccco3)C2)cc1` (stereo unspecified)?
NOD2-RIPK2 inh: 41*; TLR9-MyD88 inh: 59*; m5-HT2A agonist: -2; Rtt109 HAT inh: 5; TLR9-MyD88 conf: 40*; BLA counter-1: 41; TLR9 CHO tox: 5; NOD2 RIPK2 conf: 73*; BLA counter-2: 69*

How did O=C(NCc1ccccc1)c1cc(C2COCCN2C(=O)C2CC2)on1 (stereo unspecified) do in these assays?
NOD2-RIPK2 inh: -2; m5-HT2A agonist: -3

Results for O=C(N/N=C/c1cc(Cl)ccc1O)C(=O)Nc1ccccc1OC(F)(F)C(F)F ?
NOD2-RIPK2 inh: 8; TLR9-MyD88 inh: 7; TLR4-MyD88 BLA: 27*; LANA-H2B inh: 1; m5-HT2A agonist: -2; Rtt109 HAT inh: -3; TLR4 MyD88 cnf: 7; BLA inh HeLa: 20

What do the screens show for `Cc1ccccc1C(c1ncccc1C)N(C)C(=O)C1CCN(CCOc2ccc(Cl)cc2Cl)CC1` (stereo unspecified)?
NOD2-RIPK2 inh: 1; m5-HT2A agonist: 4

Results for CN(C)CCCN1C(=O)c2cccc3c([N+](=O)[O-])ccc(c23)C1=O ?
NOD2-RIPK2 inh: 82*; TLR9-MyD88 inh: 70*; TLR4-MyD88 BLA: 86*; LANA-H2B inh: 1; m5-HT2A agonist: 7; Rtt109 HAT inh: -15; TLR4 MyD88 cnf: 86*; BLA inh HeLa: 109*; TLR9-MyD88 conf: 55*; BLA counter-1: 72*; TLR9 CHO tox: 95*; NOD2 RIPK2 conf: 90*; BLA counter-2: 77*

How did CCN(CC)c1ccc2cc(-c3nc4ccccc4n3C)c(=O)oc2c1 do in these assays?
NOD2-RIPK2 inh: 44*; TLR9-MyD88 inh: 33*; TLR4-MyD88 BLA: 49*; LANA-H2B inh: -3; m5-HT2A agonist: -1; Rtt109 HAT inh: -17; TLR4 MyD88 cnf: 58*; BLA inh HeLa: 87*; TLR9-MyD88 conf: 41*; BLA counter-1: 49; TLR9 CHO tox: 39*; NOD2 RIPK2 conf: 69*; BLA counter-2: 75*

What do the screens show for `CCCCCCCCN1C(=O)[C@H](CC(=O)NCCCC)C[C@@]2(C(=O)OC)CCCCC=C12`?
NOD2-RIPK2 inh: -1; m5-HT2A agonist: -2

What do the screens show for `COc1cc(/C=C/C(=O)OCC(=O)N(C)CC(=O)Nc2ccc(F)cc2)ccc1OC(F)F`?
NOD2-RIPK2 inh: -7; TLR9-MyD88 inh: 6; LANA-H2B inh: 3; m5-HT2A agonist: -6; Rtt109 HAT inh: 26

How did O=C(NCc1ccccc1)C1c2ccccc2OCC(=O)N1Cc1cccnc1 (stereo unspecified) do in these assays?
NOD2-RIPK2 inh: -27; m5-HT2A agonist: 10

How did COc1ccc(Cn2cc3c(-c4ccc(F)cc4)nnc-3c3cc(OC)c(OC)cc32)cc1 do in these assays?
NOD2-RIPK2 inh: 63*; TLR9-MyD88 inh: 50*; TLR4-MyD88 BLA: 28*; LANA-H2B inh: 2; m5-HT2A agonist: -6; Rtt109 HAT inh: 8; TLR4 MyD88 cnf: 25*; BLA inh HeLa: 41*; TLR9-MyD88 conf: 31*; BLA counter-1: 35; TLR9 CHO tox: -1; NOD2 RIPK2 conf: 66*; BLA counter-2: 72*

What do the screens show for `O=C(O)c1cccc(NC(=O)c2ccc3c(c2)C(=O)N(C2CCCCC2)C3=O)c1`?
NOD2-RIPK2 inh: 7; TLR9-MyD88 inh: 2; LANA-H2B inh: -1; m5-HT2A agonist: 2; Rtt109 HAT inh: 7

What do the screens show for `OC(CNCCNc1ncccc1C(F)(F)F)COc1ccc(F)cc1` (stereo unspecified)?
NOD2-RIPK2 inh: -9; TLR9-MyD88 inh: -10; LANA-H2B inh: 1; m5-HT2A agonist: -5; Rtt109 HAT inh: 1

Results for O=C1/C(=C/c2cccc(F)c2)Oc2cc(O)ccc21 ?
NOD2-RIPK2 inh: 32*; TLR9-MyD88 inh: 25*; LANA-H2B inh: 3; m5-HT2A agonist: -3; Rtt109 HAT inh: 12; TLR9-MyD88 conf: 10; BLA counter-1: 15; TLR9 CHO tox: 2; NOD2 RIPK2 conf: 44*; BLA counter-2: 42*

Results for CCN(CC)c1ccc(/C=c2\sc3nc4ccccc4n3c2=O)c(O)c1 ?
NOD2-RIPK2 inh: 37*; TLR9-MyD88 inh: 34*; TLR4-MyD88 BLA: 30*; m5-HT2A agonist: 5; Rtt109 HAT inh: -231; TLR4 MyD88 cnf: 20; BLA inh HeLa: 50*; TLR9-MyD88 conf: 21*; BLA counter-1: 37; TLR9 CHO tox: 8; NOD2 RIPK2 conf: 46*; BLA counter-2: 56*

What do the screens show for `COc1ccc(/C=c2/sc3n(c2=O)C(c2ccccc2OC)C2=C(N=3)c3ccccc3CC2)cc1O` (stereo unspecified)?
NOD2-RIPK2 inh: 35*; TLR9-MyD88 inh: 17; TLR4-MyD88 BLA: 27*; LANA-H2B inh: 2; m5-HT2A agonist: -1; Rtt109 HAT inh: 5; TLR4 MyD88 cnf: 18; BLA inh HeLa: 45*; NOD2 RIPK2 conf: 26*; BLA counter-2: 31*

How did CN1CCN(CCCNC(=O)Nc2cccc3ccccc23)CC1 do in these assays?
NOD2-RIPK2 inh: -7; TLR9-MyD88 inh: -2; TLR4-MyD88 BLA: -5; LANA-H2B inh: 5; m5-HT2A agonist: 2; Rtt109 HAT inh: 3

What do the screens show for `CCNc1ccc2c(Cl)cc(=O)oc2c1`?
NOD2-RIPK2 inh: 30*; TLR9-MyD88 inh: 34*; TLR4-MyD88 BLA: 32*; LANA-H2B inh: -1; m5-HT2A agonist: 2; Rtt109 HAT inh: 7; TLR4 MyD88 cnf: 21; BLA inh HeLa: 36*; NOD2 RIPK2 conf: 44*; BLA counter-2: 32*

What do the screens show for `CC1=C(C(=O)N2CCCCCC2)CC(CC(=O)NCCN2CCOCC2)C(=O)N1Cc1ccc(C(C)(C)C)cc1` (stereo unspecified)?
NOD2-RIPK2 inh: -7; m5-HT2A agonist: 1

How did CCc1nc2ccc(C(=O)NCCc3ccccn3)cn2c1N(CC)Cc1cccc(Br)c1 do in these assays?
NOD2-RIPK2 inh: 7; m5-HT2A agonist: -5

Screening results deposited in PubChem BioAssay by several laboratories.
